Among all 52,000 compounds or so, about 4,300 (8.3%) were called active. The sample holds actives, similar compounds and a random draw of the others, so the mix is not that of the screen. Unmarked numbers belong to inactive results. No stated cut-off is given here; in the data, active means survival mostly below about 52% (no sharp cut-off); inactive means mostly above about 56%.

In this assay the test system is DeltatarO mutant. The assay is described as follows: growth inhibition of S. aureus wild type versus tarO mutant, primary screen, teichoic acid synthesis inhibitors, RN4220, OD600 (AID 463173). The note with it: OD600, 18 h, hits give low values, screened at 18.75 µg/mL (by protocol).
As for `COc1ccc(-c2noc(CN(C(=O)C(C)Oc3ccc(C)cc3)C(C)C)n2)cc1` (configuration not stated), the survival was 63%.

As for `Cc1oc2ccc(O)c(CN(C)Cc3ccccc3)c2c1C(=O)Nc1cccc(C(F)(F)F)c1`, the survival is 6% (active). As for `COc1ccc(NC(=O)c2cc3c(-c4ccccc4F)nn(C)c3s2)c(OC)c1`, the figure is 44% (active); as for `CCc1cccc(NC(=O)Nc2csc3c2CCCC3)c1`, 114%; as for `COc1cc(CN(C(=O)c2ccc(C)cc2)C2CCS(=O)(=O)C2)cc(OC)c1OC` (configuration not stated), 59%. For the molecule `Cc1cc(C)c2c(CC(=O)Nc3ccc(S(=O)(=O)Nc4ncccn4)cc3)coc2c1`, the survival was 83%. The figure for `CC1=C(C(=O)Nc2ccccc2Br)C2(CCC(C)CC2)OC1=O` (configuration not stated) is 83%. As for `Cc1ccc(NC(=O)Cn2ncn3c(cc4ccccc43)c2=O)c(C)c1`, the figure is 45% (active); as for `Cc1ccc(C2=NN(CC(=O)NCCN(CC(C)C)CC(C)C)C(=O)CC2)cc1`, 131%. As for `Cc1ccc(/C=C/C(=O)N2CCC(c3nc4ccccc4o3)CC2)cc1`, the figure is 87%.

For the molecule `Cc1ccc2nc(CSc3nnc(NC(=O)COc4ccccc4F)s3)cc(=O)n2c1`, the survival was 70%.

As for `Cc1ccc2cc(CN(C(=O)c3cccc(Cl)c3)c3ccccc3)c(=O)[nH]c2c1`, the survival is 74%. The figure for `CC(=O)N1CCCc2cc(S(=O)(=O)N3CCCC(C(=O)Nc4ccc(C)cc4C)C3)ccc21` (configuration not stated) is 71%; for `CCN1CCN(c2ccc(NC(=O)COc3ccccc3)cc2)CC1` it is 106%; for `O=C(NCCCN1CCN(c2ccccc2)CC1)c1nnc(Cc2c(F)cccc2Cl)o1` it is 71%. The figure for `N#Cc1ccc(-c2cccs2)nc1SCc1ccc(Br)cc1` is 74%; for `O=C(CSc1ncc(-c2ccccc2)[nH]1)Nc1cccc(Br)c1` it is 9% (active). Consider `Oc1ccccc1C1OCC(C2CC=CCC2)CO1` (configuration not stated), for which the survival is 96%. `COc1ccc(CCNC(=O)C(C)n2nc(C)c3sc4ccccc4c3c2=O)cc1OC` (configuration not stated): the survival is 110%. The figure for `CCOC(=O)c1ccc(N2C(=O)c3n[nH]c(-c4cccs4)c3C2c2cccc(OC)c2)cc1` (configuration not stated) is 97%; for `COc1ccc(CNC(=O)C2CCN(c3nnc(-n4c(C)ccc4C)s3)CC2)c(OC)c1` it is 87%; for `Cc1ccccc1C(=O)Nc1c(C(=O)Nc2cccc(F)c2)oc2ccccc12` it is 46% (active).

In the case of `COc1ccc(CCNC(=O)c2ccc3c(c2)CCN3S(=O)(=O)c2ccc(C)cc2)cc1OC`, the survival is 50%.

For `COc1ccc(N2C(=O)CS(=O)(=O)C23C(=O)N(Cc2c(F)cccc2Cl)c2ccccc23)cc1` (configuration not stated), the survival is 86%. The figure for `CCN(CC)c1nc(OCC(F)(F)F)nc(N(c2ccccc2)c2ccccc2)n1` is 76%.

Take `COc1ccc2c(c1)c1c(c(=O)n(Cc3ccccc3)c(=O)n1CC(=O)Nc1ccc(C)cc1C)n2C`: the survival is -2% (active).

As for `Cc1ccc(-n2ncc(C(=O)NCCCN3CCc4ccccc4C3)c2C2CCN(C(=O)OC(C)(C)C)CC2)cc1C`, the survival was 73%.

As for `CCc1cc(C(=O)Nc2c(C)nn(Cc3ccccc3Cl)c2C)no1`, the survival was 69%. As for `CCN(CC)C(=O)c1cc2c(n(-c3ccc(OC)cc3)c1=O)CC(C)(C)CC2=O`, the figure is 70%; as for `CCC(C)c1ccc(OCC(=O)Nc2ccc(-c3nc4ncccc4o3)cc2)cc1` (configuration not stated), 44%; as for `CCCSc1ncc(Cl)c(C(=O)N2CCN(c3cccc(Cl)c3)CC2)n1`, 40% (active). On to `Cc1ccc(NC(=O)C2CCN(C(=O)c3sc4nc[nH]c(=O)c4c3C)CC2)cc1F`, for which the survival was 89%. The figure for `CCOc1ccc(NC(=O)Cn2nc3c(cc2=O)CC(C)CC3)cc1` (configuration not stated) is 98%; for `CCCCOC(=O)c1ccc(NC(=O)c2ccc3c(c2)CCCN3S(C)(=O)=O)cc1` it is 96%.

`O=C(CSC1=Nc2ccccc2C2=NC(CCC(=O)NC3CCCCC3)C(=O)N12)Nc1cccc(Cl)c1` (configuration not stated): the survival was 112%. As for `Cc1ccc(-c2nc(CCNC(=O)C(=O)Nc3ccc(C)c(C)c3)cs2)cc1`, the survival is 20% (active). As for `CCN(CC)C(=O)C1=CC(c2ccc3c(c2)OCO3)=NS(=O)(=O)N1C`, the figure is 86%. As for `O=C(c1cc2ccccc2oc1=O)N(Cc1cccs1)Cc1cccs1`, the figure is 48%; as for `Cc1cccc(-c2nc3nc(C)cc(N4CCN(c5ccccc5)CC4)n3n2)c1`, 60%; as for `CCOc1ccc(N(C(=O)c2ccccc2F)S(=O)(=O)c2ccc3c(c2)n(C)c(=O)n3C)cc1`, 47%.

On to `Cc1ccc(NC(=O)Cn2c(=O)n(Cc3ccc4c(c3)OCO4)c(=O)c3ccc(C(=O)NC4CCCCC4)cc32)c(C)c1`, for which the survival was 100%. As for `N#Cc1c(N)nc(SCc2ccccc2)c(C#N)c1-c1cccs1`, the figure is 49%. As for `Cc1nc2nc(NC(=O)c3ccc(C(C)(C)C)cc3)[nH]n2c(=O)c1Cl`, the figure is 98%; as for `COc1ccc(N2C(=O)CSC23C(=O)N(CC(=O)NCCc2ccccc2)c2ccccc23)cc1` (configuration not stated), 94%. The figure for `COc1ccc2c(c1)CCc1c(C(=O)Nc3ccc(OC)cc3OC)noc1-2` is 180%; for `COc1ccc(CCNC(=O)c2ccc3c(c2)CCN3S(=O)(=O)c2ccc(Cl)cc2)cc1` it is 50%; for `CC(C)C12CN3CC(C(C)C)(CN(C1)C3c1ccc(Cl)cc1)C2=O` (configuration not stated) it is 39% (active). For `Cn1c(=O)oc2cc(S(=O)(=O)N3CCCC(C(=O)NCc4ccc(F)cc4)C3)ccc21` (configuration not stated), the survival is 131%. The figure for `CC(=O)c1cccc(NC(=O)c2ccc(-n3c(C)nnc3C)cc2)c1` is 70%. Regarding `COc1cc(Cl)c(C)cc1NC(=O)c1cn(CC(C)C)c(=O)c2cc(OC)c(OC)cc12`, the survival is 42% (active). Consider `Cc1ccc2nc(NC(=O)c3ccc(S(=O)(=O)N4CCC(C)CC4)cc3)sc2c1`, for which the survival is 93%. Turning to `O=C(COc1ccccc1)OCc1cc(=O)n2nc(-c3cccs3)sc2n1`, the survival was 88%. As for `Cc1ccc(CNC(=O)c2ccc(-c3nc(CN4CCc5ccccc54)c(C)o3)cc2)cc1`, the figure is 84%; as for `C=Cc1ccc(COc2ccc3oc(-c4ccccc4)c(C(=O)OCC)c3c2)cc1`, 45% (active). As for `Cc1ccc(C)c(OCCn2c(CCNC(=O)C3CCCCC3)nc3ccccc32)c1`, the figure is 59%. As to `COc1ccccc1OC(C)C(=O)Nc1cccc(-c2nc3ccccc3s2)c1` (configuration not stated), the survival was 37% (active). In the case of `CCC1CCCCN1CC(=O)Nc1cc(C)c2c(=O)oc3ccccc3c2n1` (configuration not stated), the survival was 98%.

For the origin of these results see PubChem BioAssay AID463173 (ICCB-Longwood Screening Facility, Harvard Medical School, 2010).
